For 39 molecules, inhibition results are on record in PubChem BioAssay.

Structures are written as SMILES. Calls of active or inactive are those of the source. No rule for the calls is given here.

As a reminder, the inhibition is the change of the read-out against control, counted positive when it falls.

Pantothenate synthetase (Mycobacterium tuberculosis (strain ATCC 25618 / H37Rv)), sequence (P9WIL5 whole entry, looked up): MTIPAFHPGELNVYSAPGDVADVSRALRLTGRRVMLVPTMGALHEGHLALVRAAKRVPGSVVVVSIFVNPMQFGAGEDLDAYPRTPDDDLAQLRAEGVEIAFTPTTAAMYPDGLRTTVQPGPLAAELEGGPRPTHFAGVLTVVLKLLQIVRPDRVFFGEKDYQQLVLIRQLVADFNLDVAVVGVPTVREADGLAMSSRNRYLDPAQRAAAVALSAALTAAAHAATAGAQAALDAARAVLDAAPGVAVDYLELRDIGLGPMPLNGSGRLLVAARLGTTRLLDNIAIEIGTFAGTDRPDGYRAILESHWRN

This assay concerns the target Pantothenate synthetase (Mycobacterium tuberculosis (strain ATCC 25618 / H37Rv)) (UniProt P9WIL5). Kind of assay: Recombinant Mtb pantothenate synthetase (PanC) inhibitors, coupled enzyme, confirmatory (AID 375).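 Also: 0% = full reaction with vehicle and 100% = no enzyme background.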 The settings on record: coupled enzyme assay; at 10 µM, hits give high values.
As for `O=C(Sc1nnnn1C1CCCCC1)c1cccs1`, the inhibition was 0% (inactive).

`COc1ccc(CN2C(=O)c3ccccc3C2C(=O)NC2CCCC2)c(OC)c1` (centres undefined): the inhibition is 0% (inactive).

As to `C=CCn1c(SCC(=O)NCC2CCCO2)nc2scc(-c3ccco3)c2c1=O` (centres undefined), the inhibition was 5% (inactive).

For `CCCSc1ccc2nc(NC(=O)OC)[nH]c2c1`, the inhibition was 0% (inactive).

With `COc1cccc(-c2noc(-c3cccs3)n2)c1`, the inhibition was 1% (inactive).

As to `CNC(=O)CSc1nnc(-c2ccc(S(=O)(=O)N3CCCC3)cc2)n1-c1cccc(C)c1C`, the inhibition was 0% (inactive).

Turning to `Cc1nn(C)c(C)c1S(=O)(=O)N1CCCC(C(=O)N2CCN(c3ccc(Cl)cc3)CC2)C1` (centres undefined), the inhibition is 0% (inactive).

Consider `CCOC(=O)c1c(NC(=O)c2nn(CC)cc2Br)c(C#N)cn1-c1ccccc1`, for which the inhibition is 0% (inactive).

Consider `Cc1ccc(C2N(c3ccc(Cl)c(Cl)c3)C(=O)C3CCCN32)o1` (centres undefined), for which the inhibition is 6% (inactive).

`Cc1cc(NC(=O)CSc2nc(CCC3CCCC3)nc3ccccc23)no1`: the inhibition was 3% (inactive).

Take `Cc1cc(-n2c(C)cc(C(=O)CSc3nc4ccccc4c(=O)n3Cc3ccco3)c2C)no1`: the inhibition is 0% (inactive).

For the molecule `O=C(NCc1ccco1)c1cc2cc3ccc(Cl)cc3nc2o1`, the inhibition was 4% (inactive).

Turning to `CN(C(=O)COC(=O)C1CCN(S(=O)(=O)c2cccs2)CC1)C1CCS(=O)(=O)C1` (centres undefined), the inhibition is 7% (inactive).

Regarding `CCCC(=O)N=C1SC2CS(=O)(=O)CC2N1c1ccc(CC)cc1` (centres undefined), the inhibition is 0% (inactive).

Regarding `CN(C)S(=O)(=O)N1CCN(S(=O)(=O)c2ccc(F)cc2)CC1`, the inhibition was 0% (inactive).

Take `COc1cccc(C(=O)Nc2cccc(C(=O)N3CCOCC3)c2)c1`: the inhibition is 2% (inactive).

Consider `COC(=O)c1[nH]c2cc(OC)ccc2c1NC(=O)CN1CCOCC1`, for which the inhibition is 0% (inactive).

`COc1ccc(CCNC(=O)c2cc3sc(Cl)cc3n2C)cc1OC`: the inhibition is 0% (inactive).

`CC(=O)Oc1cccc(/C=c2\sc3nc(-c4ccco4)nn3c2=O)c1`: the inhibition was 8% (inactive).

For `COc1ccc(OCCOC(=O)c2cccs2)cc1`, the inhibition is 0% (inactive).

For `Cc1[nH]nc2c1C(=O)CCC2`, the inhibition was 0% (inactive).

`COc1cc(NC(=O)c2ccco2)c(OC)cc1NC(=O)CCC(=O)Nc1cc(C)cc(C)c1`: the inhibition is 8% (inactive).

In the case of `CN1C(=S)SC(C)(NO)C1(C)C` (centres undefined), the inhibition was 0% (inactive).

Regarding `COc1ccccc1C1N(c2ccc(F)cc2)C(=O)C2CCCN21` (centres undefined), the inhibition is 0% (inactive).

For `CSc1nc(N)nc(SCCS(=O)(=O)c2ccc(Cl)cc2)c1C#N`, the inhibition is 0% (inactive).

With `CCN(CC)CCNC(=O)CCn1c(=S)[nH]c2cc3c(cc2c1=O)OCO3`, the inhibition was 0% (inactive).

For the molecule `CCCc1nnc(NC(=O)CCC(=O)N2CCN(CCOc3ccc(C)cc3)CC2)s1`, the inhibition is 5% (inactive).

Take `CC(=O)Nc1c(O)n(C)c2ccccc12`: the inhibition is 2% (inactive).

As to `CCCC(NC(=O)c1ccccc1)c1nc2ccccc2n1Cc1ccc(C(=O)OC)o1` (centres undefined), the inhibition is 0% (inactive).

Take `Cc1nc2c(-c3ccccc3)c(C)nn2c(C)c1CCC(=O)NCc1ccco1`: the inhibition was 2% (inactive).

As to `CCOn1c(=O)c(=O)n(OCc2ccccc2)c2ccccc21`, the inhibition is 0% (inactive).

Regarding `O=C(CC(CC(=O)c1ccccc1)C(=O)O)c1ccccc1`, the inhibition is 3% (inactive).

For `Cc1ccc2c(c1)-c1c(cnn1CC(=O)Nc1ccccc1N1CCN(C)CC1)CO2`, the inhibition is 0% (inactive).

Take `COc1cccc(OC)c1C(=O)Nc1ccccc1N1CCCC1`: the inhibition was 2% (inactive).

`CCc1cc2c(=O)c(-c3ccc4c(c3)OCCO4)coc2cc1OC(=O)c1ccco1`: the inhibition is 0% (inactive).

For the molecule `Cc1cc(C)nc(NC2=NCC(=O)N2c2ccc(Cl)cc2)n1`, the inhibition is 0% (inactive).

Turning to `Cc1cccc(CCNC(=O)C2CCCN(S(=O)(=O)c3cnc[nH]3)C2)c1` (centres undefined), the inhibition is 5% (inactive).

For the molecule `CCOc1ncccc1C(=O)OCC(=O)N1CC(=O)Nc2ccccc21`, the inhibition was 0% (inactive).

As for `COc1cccc(NC(=O)CSc2nnc(-c3cccs3)n2C)c1`, the inhibition is 0% (inactive).
